Laboratory results: ChEMBL document CHEMBL1157539, “Thousands of chemical starting points for antimalarial lead identification” (Nature, 2010)

Legend:
Type in all cases: functional
Plasmodium falciparum [1] = assay: GSK_TCMDC: Inhibition of Plasmodium falciparum 3D7 in whole red blood cells, using parasite LDH activity as an index of growth. Test compounds present at 2uM
Plasmodium falciparum [2] = assay: GSK_TCMDC: Inhibition of Plasmodium falciparum Dd2 in whole red blood cells, using parasite LDH activity as an index of growth. Test compounds present at 2uM
HepG2 = assay: GSK_TCMDC: Percent inhibition of human HepG2 cell line. Test compounds present at 10uM.

CC(Cc1ccc(NC(=O)c2ccc(CNCc3ccccc3)cc2)cc1)N(CCc1cccc(Cl)c1)C(=O)OC(C)(C)C (stereo not drawn)
Inhibition (Plasmodium falciparum [1]): 95% | Inhibition (Plasmodium falciparum [2]): 2% | Inhibition (HepG2): 16%

Cc1cc(C)c(S(=O)(=O)N2CCCCC(c3cccc(C(F)(F)F)c3)=N2)c(C)c1
Inhibition (Plasmodium falciparum [1]): 94% | Inhibition (Plasmodium falciparum [2]): 95% | Inhibition (HepG2): 0%

Cl.N=C(N)c1ccc(C=CC(=O)NCC(O)CNC(=O)C=Cc2ccc(C(=N)N)cc2)cc1 (stereo not drawn)
Inhibition (Plasmodium falciparum [1]): 90% | Inhibition (Plasmodium falciparum [2]): 80% | Inhibition (HepG2): 0%

CCNc1cc(C(=O)N[C@@H](Cc2ccccc2)[C@H](O)CN[C@@H]2CCc3ccccc32)cc(N2CCCC2=O)c1
Inhibition (Plasmodium falciparum [1]): 92% | Inhibition (Plasmodium falciparum [2]): 93% | Inhibition (HepG2): 0%

COc1cccc2c(Nc3ccccc3C)nc(Nc3ccccc3C)nc12
Inhibition (Plasmodium falciparum [1]): 95% | Inhibition (Plasmodium falciparum [2]): 36% | Inhibition (HepG2): 9%

CN(C)c1nc(NCc2ccccc2)nc(N/N=C/c2cc([N+](=O)[O-])ccc2O)n1
Inhibition (Plasmodium falciparum [1]): 100% | Inhibition (Plasmodium falciparum [2]): 90% | Inhibition (HepG2): 48%

N#Cc1ccccc1Sc1ccccc1C(=O)Nc1ccc2ccccc2n1
Inhibition (Plasmodium falciparum [1]): 92% | Inhibition (Plasmodium falciparum [2]): 85% | Inhibition (HepG2): 0%

COc1cc2nccc(Nc3cccc(Oc4ccccc4)c3)c2cc1OC.Cl
Inhibition (Plasmodium falciparum [1]): 100% | Inhibition (Plasmodium falciparum [2]): 95% | Inhibition (HepG2): 25%

Oc1ccc2[nH]c(-c3cccc(F)c3)nc2c1CN1CCC(O)(c2ccccc2)CC1
Inhibition (Plasmodium falciparum [1]): 97% | Inhibition (Plasmodium falciparum [2]): 72% | Inhibition (HepG2): 21%

CC(C)NC(=O)c1cccc(-c2cccc(OCCN3CCSCC3c3ccccc3)c2)c1 (stereo not drawn)
Inhibition (Plasmodium falciparum [1]): 89% | Inhibition (Plasmodium falciparum [2]): 45% | Inhibition (HepG2): 24%

Oc1ccc(Cl)c2c1C(c1ccccc1)=NCC2
Inhibition (Plasmodium falciparum [1]): 95% | Inhibition (Plasmodium falciparum [2]): 43% | Inhibition (HepG2): 0%
